As a reminder, the AC50 is the concentration at which the activity in the assay is half-maximal.

The campaign covered roughly 16,000 compounds. About 2,600 (16%) were called active. Inconclusive results (about 20%) are left out. Calls come from the whole dose curve; as a rule, active = well fitted curve in the direction sought with a large enough effect; inconclusive = small, poorly fitted or top-dose-only effect, or effect the other way; inactive = no such curve, though single readings can be large or run the other way. A selection follows.
% is set by controls: 0 for no effect and ±100 for the full control effect.

For the assay, the target named is Cytochrome P450 2D6 (Homo sapiens) (UniProt P10635). Nature of the assay: Cytochrome panel assay with activity outcomes. The following applies: recombinant CYP, pro-luciferin dealkylation, luminescence, p450-cyp2d6; series mostly up to 57.1 µM.
Chain of Cytochrome P450 2D6 (Homo sapiens) (P10635 whole entry, looked up): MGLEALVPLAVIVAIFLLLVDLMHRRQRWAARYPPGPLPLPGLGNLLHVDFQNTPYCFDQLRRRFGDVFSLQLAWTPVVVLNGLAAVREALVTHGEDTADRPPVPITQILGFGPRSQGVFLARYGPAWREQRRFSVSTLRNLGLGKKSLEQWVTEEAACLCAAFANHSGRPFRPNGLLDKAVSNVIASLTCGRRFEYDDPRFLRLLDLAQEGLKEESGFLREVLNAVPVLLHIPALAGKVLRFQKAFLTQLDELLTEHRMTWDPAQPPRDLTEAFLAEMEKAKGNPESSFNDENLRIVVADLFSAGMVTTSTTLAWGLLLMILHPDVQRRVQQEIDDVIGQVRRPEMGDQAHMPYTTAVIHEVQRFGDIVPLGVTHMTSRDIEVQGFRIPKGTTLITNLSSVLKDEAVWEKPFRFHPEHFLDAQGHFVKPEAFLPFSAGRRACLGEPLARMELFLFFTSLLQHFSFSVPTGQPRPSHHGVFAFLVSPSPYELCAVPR
Consider `Cc1ccc(C)c(N2CCN(C(=O)c3ccc4nc(-c5ccco5)c(-c5ccco5)nc4c3)CC2)c1`, for which the AC50 is 3.16 µM (active). As to `Cc1cccc2c1OCC/C2=N\NC(=O)COc1ccccc1Cl`, the AC50 entry was “inactive”. As for `C#CCCCO/N=C1/C[C@@H](O)[C@@H](O)[C@@H]2[C@@H]3C(=O)N(Cc4ccccc4)C(=O)[C@H]3CC[C@@H]12`, the activity, negative = inhibition is 19.7% [at 11.4 µM] (inactive).

For the compound `N=c1sc2ccccc2n1CCS` (tested in a mixture with another compound), the AC50 is 0.316 µM (active). Still for that read-out and setting: with `CCOC(=O)c1cc(CC)sc1NC(=O)C(c1ccccc1)c1ccccc1` the entry was “inactive”; with `CCCc1nnc(SCC(=O)N2CCCCC2C)n1CCCOC` (centres undefined), “inactive”; with `O=c1nc(-c2ccccc2)n(-c2ccccc2)c2ncccc12`, “inactive”. Still for that read-out and setting: with `CS(=O)(=O)Nc1cccc(-c2nc(Nc3ccncc3)c3ccccc3n2)c1` the figure was 20 µM (active). For the compound `Cc1cc(Br)cc(C)c1OCCCCN(C)C`, the AC50 was 2 µM (active). With `COc1ccc(NC(=O)N(C2CCCCC2)C(C)c2cccnc2)c(OC)c1` (centres undefined), the AC50 result is “inactive”.

Regarding `CCC(=O)O[C@@]1(C(=O)SCF)[C@@H](C)C[C@H]2[C@@H]3C[C@@H](F)C4=CC(=O)C=C[C@@]4(C)[C@]3(F)[C@@H](O)C[C@]21C`, the activity, negative = inhibition was -10.4% [at 25.6 µM] (inactive).

With `O=C(O)CONC(=O)c1cc(OCC(F)(F)F)ccc1OCC(F)(F)F`, the AC50 result is “inactive”. On to `Cc1cccc(CNc2cc(-c3ccc(C(=O)N(C)C)cc3)ncn2)c1`, for which the AC50 result was “inactive”. The same measure, in the same setting: with `O=C(O)c1ccccc1C(=O)Nc1nccs1` the entry was “inactive”. `Cc1ccc(-n2c(SCC(=O)N3CCOCC3)nnc2-c2cccnc2)cc1`: the AC50 entry is “inactive”.

With `CCOc1ccc(C(=O)Nc2cccc(-c3cc4ccccc4oc3=O)c2)cc1[N+](=O)[O-]`, the AC50 entry was “inactive”. On to `CC1(C)OC(C(N)=O)C(C(N)=O)O1` (centres undefined), for which the AC50 entry was “inactive”. Same read-out and setting: with `CC(C)(C)c1ccc(O)c(CN(Cc2c(O)ccc3ccccc23)C2CCCCC2)c1` the figure was 0.794 µM (active); with `Fc1cccc(NC(=S)NCCCN2CCOCC2)c1`, 7.94 µM (active).

In the case of `O=S(=O)(N/N=C/c1ccc2c(c1)OCCO2)c1ccc(Cl)cc1`, the AC50 result is “inactive”. Consider `C(/C=C\c1ccccc1)=Nc1ccc2c(c1)Cc1ccccc1-2`, for which the activity, negative = inhibition is -10.4% [at 11.4 µM] (inactive). With `O=C1[C@H]2[C@H]3[C@H](O)[C@H](O)C/C(=N/OCc4ccccc4)[C@@H]3CC[C@@H]2C(=O)N1C[C@@H]1CCCO1`, the activity, negative = inhibition is 10% [at 11.4 µM] (inactive). Consider `COCCNC(=O)c1ccc2c(c1)ncn2-c1ccc(F)c(F)c1`, for which the AC50 entry is “inactive”. Take `O=C(CN1CCN(S(=O)(=O)c2ccccc2)CC1)NC(=O)NCc1ccccc1`: the AC50 entry was “inactive”. For `CCOC(=O)c1cnn(-c2nc(-c3cccc(F)c3)cs2)c1C(F)(F)F`, the AC50 result was “inactive”. On the same count and under the same terms, with `Cc1ccccc1NC(=S)NN1CCN(C)CC1` the entry was “inactive”; with `CNc1nc(-c2ccccc2CN(C)C)nc2ccccc12`, 3.98 µM (active). Still for that read-out and setting: with `CC1(C)N=C(N)N=C(N)N1c1cccc(OCc2cccc(N)c2)c1` the figure was 2.51 µM (active); with `COc1ccc([N+](=O)[O-])cc1N(CC(O)CN(CC(C)C)CC(C)C)S(=O)(=O)c1ccccc1` (centres undefined), 0.398 µM (active). In the case of `O=C(CP(=O)(c1ccccc1)c1ccccc1)Nn1cnnc1`, the AC50 entry is “inactive”. `COc1ccc(/C=N/NC(=O)C2CCN(c3ncc(C(F)(F)F)cc3Cl)CC2)cc1`: the AC50 entry was “inactive”.

On to `CCC(=O)N1CCN(c2ccc(NC(=O)c3cccs3)cc2)CC1`, for which the AC50 entry is “inactive”. The same measure, in the same setting: with `CCS(=O)(=O)NCCc1cc2ccc(C)cc2[nH]c1=O` the entry was “inactive”; with `O=C(O)C1=CCCNC1`, “inactive”; with `CN[C@@H]1[C@H](O[C@@H]2O[C@H](CO)[C@@H](N)[C@H](O)[C@@H]2O)O[C@H]2C[C@@H](N)[C@@H](O[C@H]3[C@@H](O)[C@H](O)[C@H](N)C[C@@H]3N)O[C@H]2[C@H]1O`, “inactive”. On the same count and under the same terms, with `O=c1nc(N2CCCCCC2)nc(N2CCCCCC2)[nH]1` the entry was “inactive”; with `CS(=O)(=O)Nc1ccc(C(=O)N2CCN(c3ccccc3)CC2)cc1`, “inactive”; with `O=c1[nH]c2cc([N+](=O)[O-])c([N+](=O)[O-])cc2[nH]c1=O`, “inactive”. For `O=C(N/N=C\c1cn(-c2ccccc2)nc1-c1ccccc1)c1ccc2c(c1)OCO2`, the AC50 result was “inactive”. For `CCc1cccc2c3c([nH]c12)[C@@](CC)(CC(=O)O)OCC3`, the activity, negative = inhibition is 8.03% [at 25.6 µM] (inactive).

Regarding `Cc1c(C(c2cccc([N+](=O)[O-])c2O)c2c(C)n(C)n(-c3ccccc3)c2=O)c(=O)n(-c2ccccc2)n1C`, the AC50 result was “inactive”. On the same count and under the same terms, with `COc1ccccc1CNc1cc(-c2cccc(C#N)c2)ncn1` the entry was “inactive”. Take `Cc1ccc(C(=O)N/N=C\c2ccc[nH]2)cc1[N+](=O)[O-]`: the AC50 entry is “inactive”. On to `CCOC(=O)C1=C(N)n2c(s/c(=C/c3ccccc3)c2=O)=C(C(=O)OCC)C1c1ccccc1` (centres undefined), for which the AC50 result is “inactive”.

In the case of `COCCn1c(=O)cnc2cnc(Oc3ccccc3)nc21`, the AC50 entry is “inactive”. On to `CC(C)=NOCc1ccc(-c2cc(-c3ccccc3)no2)cc1`, for which the activity, negative = inhibition was 1.27% [at 11.4 µM] (inactive). In the case of `CC(C)[C@@H]1[C@H]2CC[C@H](C2)[C@H]1N`, the AC50 result is “inactive”.

In the case of `Cc1cccc(CNc2ccnc(-c3ccccc3CN(C)C)n2)c1`, the AC50 is 2.51 µM (active). For the compound `CN1CCN(c2ncc3ncc(=O)n(Cc4cccs4)c3n2)CC1`, the AC50 result was “inactive”. Same read-out and setting: with `CO[C@]1(NC(=O)CSCC#N)C(=O)N2C(C(=O)O)=C(CSc3nnnn3C)CS[C@H]21` the entry was “inactive”; with `CCC(Sc1nc(C)cc(=O)[nH]1)C(=O)Nc1nc2c(s1)CCCC2` (centres undefined), “inactive”.

For `NC1=C2NC=N[C@@H]2N(C/C=C\c2ccccc2)C=N1`, the activity, negative = inhibition is -12.6% [at 11.4 µM] (inactive). Regarding `c1ccc(C[C@@H](Nc2cccnc2)c2ccccc2)cc1`, the AC50 was 1 µM (active). On to `C[C@@H]1NCC[C@H](CC(=O)O)[C@H]1CC(=O)O`, for which the activity, negative = inhibition is 5.62% [at 11.4 µM] (inactive). Turning to `O=c1c(-c2ccc(Cl)cc2)nc2cncnc2n1Cc1ccccc1Cl`, the AC50 entry was “inactive”. The same measure, in the same setting: with `COc1ccc(Oc2ncc3nc(C)c(=O)n(-c4ccc(OC)cc4)c3n2)cc1` the entry was “inactive”; with `CN1CCN(c2ncc3nc(-c4ccc(Cl)cc4)c(=O)n(Cc4cccs4)c3n2)CC1`, “inactive”.

Consider `COc1ccc2nc(N)sc2c1`, for which the AC50 entry was “inactive”.

As for `COc1ccc(C2C(C(=O)c3ccco3)=C(O)C(=O)N2Cc2cccnc2)cc1OC` (centres undefined), the AC50 result is “inactive”. In the case of `CN1CCN(CCc2ccc(Cl)c(Cl)c2)CC1`, the AC50 is 12.6 µM (active). The same measure, in the same setting: with `Nc1ncnc2c1cnn2-c1ccccc1` the entry was “inactive”. Take `COc1cc(/C=C/C(=O)N2CCN(CC(O)COc3ccccc3)CC2)cc(OC)c1OC` (centres undefined): the AC50 result is “inactive”. Same read-out and setting: with `O=C1CCCc2ccccc2N1Cc1cccc(Cl)c1` the entry was “inactive”; with `Cc1ccc(C(=O)Nc2ccccc2Oc2ccccc2)cc1[N+](=O)[O-]`, “inactive”. The same measure, in the same setting: with `COC(=O)c1cc(OC)c(OC)cc1NC(=S)N1CCCCC1` the entry was “inactive”; with `O=C(CCN1C(=O)c2ccccc2C1=O)Oc1ccc2ccccc2c1`, “inactive”; with `Clc1ccccc1-c1cncnc1NCc1cccs1`, 10 µM (active). In the case of `CCOc1ccc(C(=O)Nc2cccc(-c3nc4cccnc4o3)c2)cc1Cl`, the AC50 result is “inactive”. Turning to `CN1CCN(c2ncc3ncc(=O)n(C[C@H]4CCCO4)c3n2)CC1`, the AC50 result was “inactive”. The same measure, in the same setting: with `CC[C@H](C)C(=O)O[C@@H]1C[C@H](C)C=C2C=C[C@H](C)[C@@H](CC[C@H]3C[C@@H](O)CC(=O)O3)[C@H]21` the entry was “inactive”. For the compound `Cc1cc(C(C#N)c2cccc(Cl)c2)n2ncnc2n1` (centres undefined), the AC50 result is “inactive”.

With `CCN(/C=N/c1sc2c(c1C#N)CCCCC2)CC`, the AC50 result is “inactive”. In the case of `CCOC(=O)N1CCN(C(=O)c2ccc(NC(C)=O)cc2)CC1`, the AC50 result was “inactive”.

As to `C/C(CCN1CCCc2nc(C)c(C)cc21)=N\O[C@@H](C)CN1CCCCc2nc(C)c(C)cc21`, the activity, negative = inhibition was -11.7% [at 11.4 µM] (inactive). Regarding `Clc1ccc(Cl)c(SCCCN2CCNCC2)c1`, the concentration at half-maximal activity (AC50) is 2.51 µM (active). The same measure, in the same setting: with `O=C(c1cc(C(F)(F)F)cc(C(F)(F)F)c1)N1CCC2(CC1)CN(c1ccncc1)C2` the entry was “inactive”; with `Cc1ccc2nc(NC(=O)CSc3nc4c(c(=O)n3C)SC(C)C4)sc2c1` (centres undefined), “inactive”. Regarding `O=C(Oc1ccc(OC(=O)c2ccco2)c(S(=O)(=O)c2ccc(Br)cc2)c1)c1ccco1`, the AC50 result is “inactive”. The same measure, in the same setting: with `O=C(O)[C@H]1C[C@@H](CP(=O)(O)O)CCN1` the entry was “inactive”; with `Cc1ccc(N=Cc2cc(C)n(C3CCCC3)c2C)cc1`, 15.8 µM (active). On the same count and under the same terms, with `CCCSc1nc(SCC(=O)NCc2ccccc2)c2c3c(sc2n1)COC(C)(CC)C3` (centres undefined) the entry was “inactive”; with `CCc1cc2c(=O)c(-c3nc4ccccc4[nH]3)coc2cc1OC(=O)N1CCOCC1`, “inactive”; with `CCSc1nnc(-c2ccc(Cl)cc2)c2ccccc12`, “inactive”. Still for that read-out and setting: with `Cc1ccccc1-n1ncc2c(SCC(=O)N3c4ccccc4CC3C)ncnc21` (centres undefined) the entry was “inactive”; with `COc1ccc(C(=O)Nn2cnc3ccccc3c2=O)c(OC)c1`, “inactive”. Turning to `O=C(O)c1ccccc1C(=O)NNc1ccc(Cl)cc1`, the AC50 result is “inactive”.

Take `CCCc1ccc(C2C3=C(CC(C)(C)CC3=O)NC3=C2C(=O)c2ccccc23)cc1` (centres undefined): the AC50 entry is “inactive”.

Turning to `CC1(C)SC(=S)N(NC(=O)Nc2ccccc2)C1N(O)C(=O)Nc1ccccc1` (centres undefined), the AC50 is 25.1 µM (active). For `Cc1cc(SCC(=O)c2cccs2)nc2c(C)cccc12`, the AC50 entry was “inactive”. The same measure, in the same setting: with `Cc1ccc(CSc2nnc3c(n2)OC2(Nc4ccccc4-3)C(=O)Nc3ccc(F)cc32)cc1` (centres undefined) the figure was 25.1 µM (active); with `Cc1cccc(C)c1NC(=O)COc1cccc(/C=N/NC(=O)C(=O)NCc2ccccc2)c1`, “inactive”. Take `Nc1nc(N)c(N=Nc2ccc(C(=O)O)c(O)c2)c(N)n1`: the activity, negative = inhibition was -8.46% [at 11.4 µM] (inactive). With `CS(=O)(=O)N1CCCC(C(=O)N2CCc3ccccc3C2)C1` (centres undefined), the AC50 result is “inactive”. Still for that read-out and setting: with `CCN(CC)C(=O)C1CCN(S(=O)(=O)c2ccc3oc4ccccc4c3c2)CC1` the entry was “inactive”; with `C/C(=N\NC(=O)CSCc1ccc(Cl)cc1)c1ccc2c(c1)OCCO2`, 0.562 µM (active). On the same count and under the same terms, with `CN(C)C(=N)N=C(N)N` the entry was “inactive”; with `CNC(=O)c1nnn(Cc2ccccc2)c1NC(=O)C(F)(F)F`, “inactive”. As to `Fc1ccc(Nc2ncncc2-c2ccoc2)cc1`, the AC50 entry was “inactive”. The same measure, in the same setting: with `Cc1noc(NS(=O)(=O)c2ccc(N)cc2)c1C` the entry was “inactive”; with `O=C(O)/C=C/C(=O)Nc1ccccc1-c1ccccc1`, “inactive”; with `CC1CCN(c2ccccc2NC(=S)NC(=O)c2cccs2)CC1`, 0.2 µM (active). For `Cc1nc2cnc(N3CCNCC3)nc2n(-c2ccccc2)c1=O`, the AC50 result was “inactive”. The same measure, in the same setting: with `CCn1c(SCC(=O)c2ccc3ccccc3c2)nnc1-c1cccs1` the figure was 14.1 µM (active); with `COCCNC(=O)c1onc(CSc2cccc(Cl)c2)c1C(=O)O`, “inactive”.

Source of the values: PubChem BioAssay AID1851 (National Center for Advancing Translational Sciences (NCATS), 2009).
